# According to PubChem BioAssay (EPA / NIEHS):
# “And” between values parts separate entries of the source, which are not always exact repeats. Equal entries are not always repeated. Some compounds were tested as several samples or in several runs, with calls that do not always agree. The source made the active and inactive calls. Rule for the calls: active = hit-call score of the fitted dose curve at least 0.9, where 1 is the maximum; inactive = score below 0.9.
# Experiments:
# Conditions in all cases: mRNA level, 48 h; actives raise or lower the signal
# [1] = read-out: Cyclin D2 (CCND2), CCND2 (gene 894); experiment: LTEA_HepaRG_CCND2: Life Technologies and Expression Analysis (LTEA) Assay for Cyclin D2 (CCND2) using HepaRG (AID 2283449);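 note: CCND2 transcript measured by TaqMan qRT-PCR and normalised to three housekeeping genes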
# Method in brief: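 HepaRG, 48 h dosing, 8-pt half-log curve from 100 uM, 0.5% DMSO; duplicate wells. Readout: CCND2 transcript by microfluidic qRT-PCR, housekeeping-normalised; bidirectional fit vs DMSO baseline.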
# [2] = read-out: Cyclin Dependent Kinase Inhibitor 1A (CDKN1A), CDKN1A (gene 1026); experiment: LTEA_HepaRG_CDKN1A: Life Technologies and Expression Analysis (LTEA) Assay for Cyclin Dependent Kinase Inhibitor 1A (CDKN1A) using HepaRG (AID 2283450)
# Method in brief: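 Read-out is CDKN1A mRNA by TaqMan qRT-PCR, normalized to three housekeeping genes and fitted in both directions against the DMSO baseline. Human HepaRG cells were treated 48 h with test chemicals up to 100 uM in half-log steps, 0.5% DMSO.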
# [3] = read-out: Cyclin D1 (CCND1), CCND1 (gene 595); experiment: LTEA_HepaRG_CCND1: Life Technologies and Expression Analysis (LTEA) Assay for Cyclin D1 (CCND1) using HepaRG (AID 2283451);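 for AC50: differentiated human HepaRG liver cells in serum-free induction medium; TaqMan qRT-PCR transcript level normalised to ACTB GAPDH and POLR2A housekeeping genes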
# Method in brief: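 HepaRG plated 48 h, medium switched to serum-free induction medium, chemicals added in duplicate (top 100 uM, half-log steps, 0.5% DMSO) for 48 h, cells lysed, RNA measured by TaqMan qRT-PCR.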
# [4] = read-out: catalase (CAT), CAT (gene 847); experiment: LTEA_HepaRG_CAT: Life Technologies and Expression Analysis (LTEA) Assay for catalase (CAT) using HepaRG (AID 2283452)
# Method in brief: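 HepaRG cells in serum-free induction medium, 0.5% DMSO vehicle, exposed 48 h in duplicate over 8 half-log concentrations from 100 uM. CAT mRNA measured by qRT-PCR, normalized to ACTB, GAPDH, POLR2A; bidirectional fit versus DMSO.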
# [5] = read-out: flavin-containing dimethylaniline monooxygenases 3 (FMO3), FMO3 (gene 2328); experiment: LTEA_HepaRG_FMO3: Life Technologies and Expression Analysis (LTEA) Assay for flavin-containing dimethylaniline monooxygenases 3 (FMO3) using HepaRG (AID 2283453);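 note: differentiated human HepaRG liver cells in serum-free induction medium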
# Method in brief: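 Eight-point concentration-response in serum-free HepaRG cultures (top 100 uM, 0.5% DMSO, 48 h). Read-out: FMO3 mRNA level normalized to three endogenous control genes, fitted bidirectionally versus vehicle.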
# [6] = read-out: Cytochrome P450 (CYP1A1), CYP1A1 (gene 1543); experiment: LTEA_HepaRG_CYP1A1: Life Technologies and Expression Analysis (LTEA) Assay for Cytochrome P450 (CYP1A1) using HepaRG (AID 2283454)
# Method in brief: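 HepaRG, 48 h post-plating switched to serum-free induction medium; 8-pt conc-response (top 100 uM, half-log, 0.5% DMSO), duplicates, 48 h. Lysis in RLT, TaqMan qRT-PCR for CYP1A1; gain or loss vs DMSO.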
# [7] = read-out: CFLAR gene, CFLAR (gene 8837); experiment: LTEA_HepaRG_CFLAR: Life Technologies and Expression Analysis (LTEA) Assay for CFLAR gene using HepaRG (AID 2283455)
# Method in brief: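 qRT-PCR read-out (Fluidigm/TaqMan) of CFLAR mRNA, normalized to three housekeeping genes, in differentiated human HepaRG cells after 48 h chemical exposure; 8-point half-log series from 100 uM in 0.5% DMSO; bidirectional curve fitting versus DMSO.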
# [8] = read-out: Forkhead box O1 (FOXO1), FOXO1 (gene 2308); experiment: LTEA_HepaRG_FOXO1: Life Technologies and Expression Analysis (LTEA) Assay for Forkhead box O1 (FOXO1) using HepaRG (AID 2283456)
# Method in brief: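 HepaRG, 48 h exposure, 8-pt half-log series from 100 uM in 0.5% DMSO, duplicates; Fluidigm qRT-PCR mRNA, housekeeping-normalised; bidirectional fit vs DMSO baseline.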
# [9] = read-out: growth arrest and DNA damage 45 (GADD45A), GADD45A (gene 1647); experiment: LTEA_HepaRG_GADD45A: Life Technologies and Expression Analysis (LTEA) Assay for growth arrest and DNA damage 45 (GADD45A) using HepaRG (AID 2283458)
# Method in brief: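 HepaRG, 48 h exposure, 8 conc. (top 100 uM, half-log steps), 0.5% DMSO vehicle, duplicates. Read-out: qRT-PCR mRNA level, housekeeping-normalized (ACTB/GAPDH/POLR2A). Curves fit bidirectionally vs DMSO baseline.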
# [10] = read-out: Forkhead box O3 (FOXO3), FOXO3 (gene 2309); experiment: LTEA_HepaRG_FOXO3: Life Technologies and Expression Analysis (LTEA) Assay for Forkhead box O3 (FOXO3) using HepaRG (AID 2283459)
# Method in brief: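 qRT-PCR readout of FOXO3 transcript, normalized to three housekeeping genes (ACTB, GAPDH, POLR2A); gain or loss fitted against 0.5% DMSO vehicle. HepaRG cells, 48 h chemical exposure, 8-point half-log series, top 100 uM.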
# [11] = read-out: ABC Transporter (ABCB1), ABCB1 (gene 5243); experiment: LTEA_HepaRG_ABCB1: Life Technologies and Expression Analysis (LTEA) Assay for ABC Transporter (ABCB1) using HepaRG (AID 2283460)
# Method in brief: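 HepaRG, 48 h exposure, 8-pt half-log series from 100 uM, 0.5% DMSO vehicle, duplicates. Readout: ABCB1 transcript by Fluidigm TaqMan qRT-PCR, housekeeping-normalized; bidirectional curve fit vs DMSO baseline.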
# [12] = read-out: growth arrest and DNA damage 45 (GADD45B), GADD45B (gene 4616); experiment: LTEA_HepaRG_GADD45B: Life Technologies and Expression Analysis (LTEA) Assay for growth arrest and DNA damage 45 (GADD45B) using HepaRG (AID 2283461)
# Method in brief: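 HepaRG, ~100,000 cells/well, 48 h plating; serum-free induction medium; cpd 100 uM top, half-log x8, 0.5% DMSO, duplicate, 48 h; lysis in RLT, RNA isolation, qRT-PCR; norm ACTB/GAPDH/POLR2A; bidirectional fit vs DMSO.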
# [13] = read-out: ABC Transporter (ABCC3), ABCC3 (gene 8714); experiment: LTEA_HepaRG_ABCC3: Life Technologies and Expression Analysis (LTEA) Assay for ABC Transporter (ABCC3) using HepaRG (AID 2283462)
# Method in brief: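 Human HepaRG, 48 h dosing, 8-pt half-log series from 100 uM, 0.5% DMSO vehicle, duplicates. ABCC3 mRNA by TaqMan qRT-PCR, housekeeping-normalized; bidirectional curve fit vs DMSO.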
# [14] = read-out: ABC Transporter (ABCB11), ABCB11 (gene 8647); experiment: LTEA_HepaRG_ABCB11: Life Technologies and Expression Analysis (LTEA) Assay for ABC Transporter (ABCB11) using HepaRG (AID 2283463)
# Method in brief: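 HepaRG, 48 h exposure, 8-pt half-log CRC top 100 uM, 0.5% DMSO vehicle, duplicates. Readout: TaqMan qRT-PCR of ABCB11 mRNA, housekeeping-normalized (ACTB/GAPDH/POLR2A). Bidirectional fit vs DMSO baseline.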
# [15] = read-out: ABC Transporter (ABCC2), ABCC2 (gene 1244); experiment: LTEA_HepaRG_ABCC2: Life Technologies and Expression Analysis (LTEA) Assay for ABC Transporter (ABCC2) using HepaRG (AID 2283464)
# Method in brief: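 HepaRG, 48 h post-plating; serum-free induction medium; cpd 8-pt, 100 uM top, half-log, 0.5% DMSO, duplicate, 48 h. Readout: ABCC2 mRNA by qRT-PCR, norm. ACTB/GAPDH/POLR2A. Bidirectional fit vs DMSO baseline.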
# [16] = read-out: Broad substrate specificity ATP-binding cassette transporter ABCG2 (Homo sapiens) (UniProt Q9UNQ0); experiment: LTEA_HepaRG_ABCG2: Life Technologies and Expression Analysis (LTEA) Assay for ABC Transporter (ABCG2) using HepaRG (AID 2283465)
# Method in brief: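 HepaRG, 48 h exposure, 8-pt half-log series from 100 uM, 0.5% DMSO vehicle, duplicates. Readout: ABCG2 transcript by qRT-PCR (Fluidigm array), housekeeping-normalized; bidirectional curve fit relative to DMSO baseline.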
# [17] = read-out: ATP-citrate lyase (ACLY), ACLY (gene 47); experiment: LTEA_HepaRG_ACLY: Life Technologies and Expression Analysis (LTEA) Assay for ATP-citrate lyase (ACLY) using HepaRG (AID 2283466)
# Method in brief: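 qRT-PCR readout of ACLY transcript after 48 h chemical treatment of HepaRG cells; expression normalized to three housekeeping genes. Eight-point half-log series, highest 100 uM, 0.5% DMSO vehicle. Gain or loss fitted against DMSO baseline.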
# [18] = read-out: Peroxisomal acyl-coenzyme A oxidase 1 (ACOX1) gene, ACOX1 (gene 51); experiment: LTEA_HepaRG_ACOX1: Life Technologies and Expression Analysis (LTEA) Assay for Peroxisomal acyl-coenzyme A oxidase 1 (ACOX1) gene using HepaRG (AID 2283467)
# Method in brief: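 HepaRG, 48 h chemical exposure, 8-pt half-log series from 100 uM top, 0.5% DMSO vehicle, duplicates. Readout: ACOX1 mRNA by Fluidigm qRT-PCR, housekeeping-normalized; bidirectional fit vs DMSO baseline.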
# [19] = read-out: Alkaline Phosphatase, Placental (ALPP) gene, ALPP (gene 250); experiment: LTEA_HepaRG_ALPP: Life Technologies and Expression Analysis (LTEA) Assay for Alkaline Phosphatase, Placental (ALPP) gene using HepaRG (AID 2283468);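 for AC50: differentiated human HepaRG liver cells in serum-free induction medium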
# Method in brief: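 HepaRG, 48 h plating then 48 h dosing, serum-free induction medium, 0.5% DMSO. 8 conc, half-log, max 100 uM, duplicates. Endpoint: ALPP transcript by qRT-PCR, housekeeping-normalized; gain or loss fitted vs DMSO.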
# Chain of Broad substrate specificity ATP-binding cassette transporter ABCG2 (Homo sapiens) (Q9UNQ0 whole entry, looked up): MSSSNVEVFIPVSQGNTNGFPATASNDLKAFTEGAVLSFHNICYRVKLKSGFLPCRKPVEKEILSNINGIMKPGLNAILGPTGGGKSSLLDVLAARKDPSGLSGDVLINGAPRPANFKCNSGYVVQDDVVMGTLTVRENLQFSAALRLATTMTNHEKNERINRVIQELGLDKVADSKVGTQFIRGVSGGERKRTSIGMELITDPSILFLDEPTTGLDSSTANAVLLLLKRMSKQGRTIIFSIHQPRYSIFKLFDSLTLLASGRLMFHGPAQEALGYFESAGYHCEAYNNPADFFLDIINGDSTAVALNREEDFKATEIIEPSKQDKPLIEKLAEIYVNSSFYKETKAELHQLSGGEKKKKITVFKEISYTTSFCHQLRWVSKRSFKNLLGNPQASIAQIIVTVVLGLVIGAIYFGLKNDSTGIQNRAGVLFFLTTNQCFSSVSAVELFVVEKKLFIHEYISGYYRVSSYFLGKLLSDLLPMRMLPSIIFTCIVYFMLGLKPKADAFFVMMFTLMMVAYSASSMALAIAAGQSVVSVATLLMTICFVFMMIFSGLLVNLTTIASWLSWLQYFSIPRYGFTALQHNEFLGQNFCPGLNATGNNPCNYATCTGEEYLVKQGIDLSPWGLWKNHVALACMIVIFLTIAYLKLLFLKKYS
smiles,measurement,setting,value
S=C(S)NCCNC(=S)S.[Mn+2].[S-]C([S-])=NCCN=C([S-])[S-].[Zn+2],outcome,[1],inactive
same,AC50,[2],25 µM (active) and 3.66 µM (active)
same,outcome,[2],inactive
same,AC50,[3],0.187 µM (active)
same,outcome,[3],inactive
same,AC50,[4],881 nM (active) and 1.09 µM (active) and 1.05 µM (active)
same,AC50,[5],4.22 µM (active) and 2.04 µM (active) and 2.68 µM (active)
same,AC50,[6],116 nM (active) and 122 nM (active)
same,AC50,[7],1.31 µM (active) and 1.18 µM (active) and 1.48 µM (active)
same,AC50,[8],4.79 µM (active) and 9.06 µM (active)
same,outcome,[8],inactive
same,AC50,[9],3.61 µM (active) and 2.03 µM (active)
same,outcome,[9],inactive
same,AC50,[10],1.62 µM (active) and 1.21 µM (active)
same,outcome,[10],inactive
same,AC50,[11],881 nM (active) and 993 nM (active) and 732 nM (active)
same,AC50,[12],3.12 µM (active) and 2.14 µM (active) and 4.41 µM (active)
same,AC50,[13],717 nM (active) and 898 nM (active) and 1.03 µM (active)
same,AC50,[14],695 nM (active) and 718 nM (active) and 693 nM (active)
same,AC50,[15],1.09 µM (active) and 988 nM (active) and 1.44 µM (active)
same,AC50,[16],200 nM (active) and 267 nM (active) and 401 nM (active)
same,AC50,[17],200 nM (active) and 397 nM (active) and 391 nM (active)
same,AC50,[18],799 nM (active) and 1.07 µM (active) and 953 nM (active)
same,AC50,[19],25 µM (active)
same,outcome,[19],inactive
